According to PubChem BioAssay (Tox21):
Results filed as inconclusive are left out. Active and inactive are the calls of the source. Calls come from the whole dose curve; as a rule, active = well fitted cell-killing curve with a large enough effect in the repeat runs; inconclusive = weak or mixed curves, or effect the other way; inactive = no such curve, though single readings can be large or run the other way.

Assay: qHTS assay to identify small molecule antagonists of the vitamin D receptor (VDR) signaling pathway - cell viability counter screen (AID 743225); note: nearly all actives have a fitted effect of over 50% in size
Conditions: VDR-bla HEK293T viability, CellTiter-Glo luminescence, 16 h; series mostly up to 61 µM; viability change, negative = cytotoxic: at the top concentration
Method in brief: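 HEK293T VDR-bla; cpd + 1a,25-(OH)2D3 3 nM final, 16 h 37C/5% CO2; B/G FRET substrate 2 h RT; then CellTiter-Glo 30 min RT, luminescence.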
% is set by controls: 0 for no effect and ±100 for the full control effect.

SMILES | viability change, negative = cytotoxic
CC(COc1ccc(C(C)(C)C)cc1)OS(=O)OCCCl (stereo unspecified) | 0% [at 78.8 µM] (inactive)
Cc1ccc(Nc2nccc(N(C)c3ccc4c(C)n(C)nc4c3)n2)cc1S(N)(=O)=O | -13.7% (inactive)
CCOCCn1c(C2CCN(CCc3ccc(C(C)(C)C(=O)O)cc3)CC2)nc2ccccc21 | 0.251% (inactive)
CCCC(=O)O[C@]1(C(=O)COC(=O)CC)CC[C@H]2[C@@H]3CCC4=CC(=O)CC[C@]4(C)[C@H]3[C@@H](O)C[C@@]21C | -3.63% [at 28.5 µM] (inactive)
O=C(O)c1ccccc1NCCc1ccccc1 | 4.13% (inactive)
CCC(C)(C)C1CCC(O)CC1 (stereo unspecified) | 3.32% (inactive)
CC(=O)[C@H]1CC[C@H]2[C@@H]3C[C@H](C)C4=CC(=O)CC[C@]4(C)[C@H]3[C@@H](O)C[C@]12C | 15.5% (inactive)
COCc1c(C(C)C)nc(C(C)C)c(/C=C/[C@@H](O)C[C@@H](O)CC(=O)O)c1-c1ccc(F)cc1 | 5.77% (inactive)
CCNC(=O)N1CCN(CCCC(c2ccc(F)cc2)c2ccc(F)cc2)CC1 | 7.23% (inactive)
O=C(Nc1ccccc1)Nc1ccccc1 | -13.4% [at 78.8 µM] (inactive)
c1cc[c]([Bi]([c]2ccccc2)[c]2ccccc2)cc1 | 3.36% (inactive)
CCOC(=O)N1CCC(n2c(=O)[nH]c3cc(Cl)ccc32)CC1 | 0.264% (inactive)
CCn1cc(C(=O)O)c(=O)c2cc(F)c(N3CCNCC3)nc21 | 0.83% (inactive)
CC(=O)OCC(=O)[C@@]12OC(C)(C)O[C@@H]1C[C@H]1[C@@H]3C[C@H](F)C4=CC(=O)C=C[C@]4(C)[C@@]3(F)[C@@H](O)C[C@@]12C | 12.9% (inactive)
CCCCC1C(=O)N(c2ccccc2)N(c2ccc(O)cc2)C1=O (stereo unspecified) | -3.29% (inactive)
CN(C)C(=O)Nc1ccc(Oc2ccc(Cl)cc2)cc1 | -6.94% (inactive)
